A selection: hits, their analogues and other compounds. The true share with any hit is near 4.8%.
IL1B secr inh: qHTS for Inhibitors of Inflammasome Signaling: IL-1-beta AlphaLISA Primary Screen | THP-1 LPS/ATP IL-1B secretion, AlphaLISA, 16 h; active compounds read low | activity change, % at 57.5 µM | 360,000 compounds, 4.7% hits; in the data active = activity change below about -50%; inconclusive = mostly about -30% to -49%; also: % is scaled to controls: 0 for no effect and ±100 for the full control effect
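Secreted IL-1B measured by AlphaLISA bead assay after 16 h compound exposure of THP-1 cells; compounds (final up to 57.5 uM) added 1 h before LPS (250 ng/mL) and ATP (1.25 mM) stimulation; lower signal means less secretion.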
ATXN2 expr inh: Primary qHTS for Inhibitors of ATXN expression; HEK-293 ATXN2-luciferase reporter, luminescence, 24 h; Potency, µM (top dose mostly 57 µM), for the others: at the highest dose activity change, negative = inhibition, most hits filed as inhibitors; 360,000 compounds, 0.72% hits; AID 1745845, 2022; also: potency is read from the fitted curve at half-maximal effect; % is scaled to controls: 0 for no effect and ±100 for the full control effect; nearly all actives have a fitted effect of over 55% in size
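qHTS (up to 57 uM final) was run with 24 h compound exposure of reporter cells at 37 °C. Each well was multiplexed: SteadyGlo luminescence measured ATXN2-luciferase expression after a fluorogenic Gly-Phe-AFC viability readout (25 uM final).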
USP2a block: qHTS Assay for Inhibitors of Ubiquitin-specific Protease USP2a Using CHOP2 as the Reporter; Ubiquitin carboxyl-terminal hydrolase 2 (Homo sapiens), O75604; Potency, µM (titrated, usually from 38.3 µM), for the others: at the highest dose activity change, negative = inhibition, usual class: inhibitors; 330,000 compounds, 0.01% hits; AID 463254, 2010; USP2 core, Ub-CHOP2 coupled fluorogenic reporter, 485/531;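 also: potency is read from the fitted curve at half-maximal effect; plate controls were DMSO wells for no effect and full inhibition by NEM control for full effect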
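USP2 core (10nM final) preincubated 30min RT with compound in 20mM Tris-HCl pH 8.0, 2mM CaCl2, 2mM beta-mercaptoethanol, 0.05% CHAPS; 25nM Ub-CHOP2 plus 25nM reporter substrate added, fluorescence (Ex485/Em531) read after 60min.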
USP1 inh: Inhibitors of USP1/UAF1: Primary Screen; AID 743255, 2014; Potency, µM (top dose mostly 57.1 µM), without a hit: at the top dose activity change, negative = inhibition, most hits filed as inhibitors; recombinant USP1/UAF1, Ub-Rhodamine cleavage fluorescence; Ubiquitin carboxyl-terminal hydrolase 1 (Homo sapiens), O94782; 390,000 compounds, 0.23% hits; also: potency is read from the fitted curve at half-maximal effect; % is scaled to controls: 0 for no effect and ±100 for the full control effect; nearly all actives have a fitted effect of over 60% in size
Target sequence (O94782 whole entry, looked up): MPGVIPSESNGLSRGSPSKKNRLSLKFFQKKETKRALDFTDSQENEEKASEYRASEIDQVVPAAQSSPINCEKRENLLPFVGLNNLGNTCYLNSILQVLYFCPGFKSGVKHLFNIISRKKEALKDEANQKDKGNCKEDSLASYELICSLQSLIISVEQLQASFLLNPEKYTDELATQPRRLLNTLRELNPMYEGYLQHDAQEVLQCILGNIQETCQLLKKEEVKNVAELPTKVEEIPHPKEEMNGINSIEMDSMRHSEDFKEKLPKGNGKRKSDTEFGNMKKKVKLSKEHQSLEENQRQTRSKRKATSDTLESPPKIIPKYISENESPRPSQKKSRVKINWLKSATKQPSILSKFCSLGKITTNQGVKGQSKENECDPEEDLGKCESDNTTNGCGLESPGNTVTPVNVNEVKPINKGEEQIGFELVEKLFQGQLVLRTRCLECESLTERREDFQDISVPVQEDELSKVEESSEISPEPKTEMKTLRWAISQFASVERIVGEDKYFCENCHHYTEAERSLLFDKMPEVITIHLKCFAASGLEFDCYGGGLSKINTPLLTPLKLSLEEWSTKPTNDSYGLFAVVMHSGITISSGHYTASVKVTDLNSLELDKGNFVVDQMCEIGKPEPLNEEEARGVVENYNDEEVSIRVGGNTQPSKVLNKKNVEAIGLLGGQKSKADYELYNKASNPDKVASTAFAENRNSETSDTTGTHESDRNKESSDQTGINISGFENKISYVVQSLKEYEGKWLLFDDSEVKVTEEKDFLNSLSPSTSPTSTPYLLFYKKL
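In this screen, compounds sit with the deubiquitinase complex (1nM) for 15 min at room temperature before Ub-Rho is added at 150nM final. Fluorescence rise is then followed for 6 reads every 60 seconds.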
S2 tox: Viability Counterscreen for Primary qHTS for Inhibitors of ATXN expression; 400,000 compounds, 0.49% hits; S2 cells (HEK-293 line with an ATXN2-luciferase reporter) viability, CellTiter-Fluor protease fluorescence, 24 h; Potency, µM (top dose mostly 56.7 µM), hits mostly cytotoxic; also: potency is read from the fitted curve at half-maximal effect; nearly all actives have a fitted effect of over 40% in size
An asterisk follows results filed as active; i = inactive; ? = inconclusive; · = not tested or not shown. Unless noted, calls follow the shape of the dose curve; as a rule, active = well fitted curve in the direction sought with a large enough effect; inconclusive = small, poorly fitted or top-dose-only effect, or another doubt; inactive = no such curve, though single readings can be large; an effect the other way counts as inactive or inconclusive.

SMILES | IL1B secr inh | ATXN2 expr inh | USP2a block | USP1 inh | S2 tox
Cn1ccsc1=NC(=O)c1ccc(S(C)(=O)=O)c([N+](=O)[O-])c1 | -110* | 18% | 1% | -10% | ?
COc1cc(C(=O)Nc2cccc(S(=O)(=O)NCc3ccco3)c2)cc(OC)c1OC | ? | 18% | 1% | -20% | i
Cc1ccc(-c2nc(CS(=O)CC(=O)NCCCN3CCN(Cc4ccccc4)CC3)c(C)o2)cc1 (stereo not given) | -71* | -37% | 1% | -11% | i
COc1ccc(OCC(=O)Nc2ccc3c(c2)nc(CCN2CCCCC2)n3C)cc1 | ? | -11% | 0% | -13% | i
Cc1nn2c(=O)cc(COC(=O)c3ccccc3NC(=O)c3cccs3)nc2s1 | · | · | · | -1% | ·
O=C(/C=C/c1ccc2c(c1)OCO2)c1ccc[nH]1 | -95* | 75% | 4% | 4% | i
Cc1ccc(C(=O)NCC2CCCN2S(=O)(=O)c2ccc(C)cc2)cc1 (stereo not given) | -14 | 3% | 0% | 0% | i
CCCOc1cccn2c(N(C=O)Cc3ccc(OC)cc3)c(CC)nc12 | 9 | 4% | · | · | i
Cc1c(C(=O)NCc2cccc(Cl)c2)sc(=O)n1Cc1ccc(C(=O)N(C)C)cc1 | -12 | -7% | · | · | i
C[N+](C)(C)CCC(=O)N1C/C(=C/c2ccccc2)C(=O)/C(=C\c2ccccc2)C1 | -98* | 8.4µM* | · | ? | ·
Cc1ccc(OCC(=O)c2ccc(Cl)s2)c([N+](=O)[O-])n1 | -73* | 2% | 2% | -15% | i
N#CC(C#N)=C1C=C2C=C(N3CCOCC3)CCC2CC1 (stereo not given) | -10 | -5% | ? | 4µM* | ·
COc1ccc(C2c3[nH]c4ccccc4c3C[C@H]3C(=O)N(C4CCN(Cc5ccccc5)CC4)CC(=O)N23)cc1OC (stereo not given in full) | -24 | -27% | 5% | -21% | i
CS(=O)(=O)c1ncc(Cl)c(C(=O)Nc2ccc(N3CCOCC3)cc2)n1 | -102* | ? | 0% | -2% | ·
CC(O)c1nc2ccccc2n1C/C=C/c1ccccc1 (stereo not given) | 24 | 3% | 2% | -20% | i
CC=Cc1cc(OC)c2c(c1)C(C)C(c1ccc(O)c(OC)c1)O2 (stereo not given) | -65* | 7% | · | -15% | i
COc1ccc2nc3cc(Cl)ccc3c(Nc3cc(C(C)C)c(O)cc3C)c2c1 | -90* | ? | 0% | -20% | ?
O=C(/C=C/c1ccc2c(c1)OCCCO2)c1ccccc1O | -28 | 83% | -2% | -14% | i
CN1CCN(CCCNC(=O)c2cc3c(-c4ccc(Cl)cc4)nn(C)c3s2)CC1 | ? | 4% | -1% | -16% | i
CCOC(=O)C1=C(CCl)NC(=O)NC1c1ccc2c(c1)OCO2 (stereo not given) | -100* | -22% | 0% | -9% | i
CC1CCC(C(C)C)C(OCC(O)CNC(C)c2ccccc2)C1 (stereo not given) | -108* | ? | 2% | -11% | ?
COc1ccc(-n2c(=O)c3ccc(C(=O)NCc4ccc(C)cc4)cc3n(Cc3cccc(Cl)c3)c2=O)cc1 | · | 6% | · | -17% | i
Cc1cc(C(=O)OC(C)C(=O)NC2CCCCC2C)c2ccccc2n1 (stereo not given) | 32 | · | · | -27% | ?
Cc1ccc(SCC(=O)OC(C)C(=O)NCc2ccccc2)cc1 (stereo not given) | 25 | -9% | 0% | -15% | ?
CCOC(=O)C(=O)N(C)c1c(CC)nc2c(OCc3cccc(OC)c3)cccn12 | 16 | 6% | · | · | i
COc1cccc([C@@H]2Oc3ccc(Br)cc3C(=O)[C@H]2OC(=O)NC2CCCC2)c1 | -61* | -34% | 4% | -32% | ?
CC(C)(C)C(c1nc2ccccc2[nH]1)n1c(-c2ccco2)nc2ccccc21 (stereo not given) | 4 | · | · | · | ·
